CYP2C19 inhib = inhibitors of human CYP2C19 | AID 778 | inhibition, % at 5 µM | P33261 | CYP2C19 Supersomes, luciferin-H EGE luminescence, 30 min | 96,000 compounds, 21% hits;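 active = CYP2C19 inhibition above a set limit at 5 µM in the primary screen, cut at about 50% in these data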;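 note: plate controls were negative control wells for no effect and 2.5 mM tranylcypromine positive control for full effect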
Target sequence (P33261 whole entry, looked up): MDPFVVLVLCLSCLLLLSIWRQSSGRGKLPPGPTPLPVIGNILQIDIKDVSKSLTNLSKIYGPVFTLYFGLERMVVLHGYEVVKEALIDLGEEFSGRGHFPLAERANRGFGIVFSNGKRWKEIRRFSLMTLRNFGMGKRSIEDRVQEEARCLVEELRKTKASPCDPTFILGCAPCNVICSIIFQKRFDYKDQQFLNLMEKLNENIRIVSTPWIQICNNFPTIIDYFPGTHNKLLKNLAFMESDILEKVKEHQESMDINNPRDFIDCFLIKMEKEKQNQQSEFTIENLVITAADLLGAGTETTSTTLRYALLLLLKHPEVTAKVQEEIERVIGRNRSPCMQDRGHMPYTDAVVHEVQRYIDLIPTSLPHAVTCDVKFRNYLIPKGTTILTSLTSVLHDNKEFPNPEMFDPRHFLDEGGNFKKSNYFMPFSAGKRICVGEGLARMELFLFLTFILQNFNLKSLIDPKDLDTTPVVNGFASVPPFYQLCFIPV
PostGolgi yeast = growth inhibition of a yeast mutant, post-Golgi transport screen | post-Golgi transport phenotypic cell assay | inhibition, % at 10 µM | 98,000 compounds, 0.9% hits | AID 739;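 note: yeast cells grown in 1536-well plates; yeast grown about 18 h at 30C before absorbance read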
CYP2C19 activ = cytochrome P450 2C19 (human) activation; P33261; recombinant CYP2C19, luciferin-H EGE luminescence; active compounds read high; 0 = fully inhibited enzyme, 1 = untreated enzyme; activation factor at 5 µM; 96,000 tested, under 10 active; AID 1025;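 active = activation factor of at least 2 at 5 µM in the primary screen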;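 note: 0 = wells with 2.5 mM tranylcypromine and 1 = vehicle-only wells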
CYP2C9 act = CYP2C9 (human) activation; recombinant CYP2C9, luciferin-H conversion, luminescence; active compounds read high; factor 1 = untreated enzyme, 0 = blocked; activation factor at 5 µM; 96,000 compounds, 1.4% hits;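 active = activation factor of 2 or more for CYP2C9 at a 5 µM dose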;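 note: 0 = sulfaphenazole-blocked wells and 1 = vehicle-only wells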
PostGolgi ctrl = yeast control strain growth, post-Golgi counter-screen; efflux-deficient yeast background strain, growth absorbance A615, 16 h; inhibition, % at 10 µM; 98,000 compounds, 5% hits
CYP2C9 inhib = blocks human cytochrome P450 2C9. P11712. CYP2C9 Supersomes, luciferin-H conversion, luminescence. AID 777. inhibition, % at 5 µM. 96,000 compounds, 20% hits;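 active = blocking of liver enzyme CYP2C9 beyond about 50% at 5 µM, limit read from the data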
The depositor's hits bear a star; . = no result shown. A selection: hits, their analogues and other compounds. The true share with any hit is near 32%. Cut-off read from the data, not from the text of the source, unless noted: active = inhibition above about 30%; inactive = the rest.

SMILES | CYP2C19 inhib | PostGolgi yeast | CYP2C19 activ | CYP2C9 act | PostGolgi ctrl | CYP2C9 inhib
CCOC(=O)c1nnc(-c2ccc(C)cc2)nc1Sc1ccc(Cl)cc1 | -5.4 | 20.6 | 1.1 | 0.8 | 2.8 | 21.3
N#CC1(c2nc3ccccc3[nH]2)CC1c1ccc2c(c1)OCO2 (configuration not stated) | 91.9* | 10.2 | 0.1 | 0.4 | -8.9 | 64.0*
CCOC(=O)N1CCN(C(=O)c2oc3ccc(S(=O)(=O)N4CCOCC4)cc3c2C)CC1 | 55.0* | 5.2 | 0.4 | 0.2 | -5.5 | 75.1*
CC(C)NC(=O)c1cnc(Sc2ncc(C(F)(F)F)cc2Cl)n1C | 25.2 | -1.9 | 0.7 | 2.1* | 8.6 | -109.0
c1cncc(Nc2nc(-c3ccncc3)cs2)c1 | 50.6* | 1.9 | 0.5 | 0.5 | 13.7 | 52.5*
CCOc1ccccc1N(CC(=O)Nc1cccnc1)S(C)(=O)=O | 15.3 | 18.6 | 0.8 | 0.8 | -2.0 | 16.4
Cc1cc2ccccn2c1C(=O)c1nc(N2CCOCC2)ncc1Cl | 46.4 | -5.3 | 0.5 | 1 | 7.5 | -2.1
CCc1cc(C(=O)NNC(=S)NCC2CCCO2)cs1 (configuration not stated) | 33.2 | -11.8 | 0.7 | 1.4 | 30.4* | -40.3
CCc1[nH]nc2c1C(Cc1ccccc1)C(C#N)=C(N)O2 (configuration not stated) | 53.2* | -0.8 | 0.5 | 0.9 | 28.8 | 14.4
CCOC(=O)C1CCN(C(c2cccc(OC)c2)c2sc3nc(C)nn3c2O)CC1 (configuration not stated) | 86.7* | 4.7 | 0.1 | 0.8 | -0.5 | 19.4
CCc1ccc(N(C(=O)c2csnn2)C(C(=O)NCc2ccccc2)c2ccco2)cc1 (configuration not stated) | 47.1 | 5.6 | 0.5 | 0.6 | -1.2 | 43.2
CCOc1ccc(NC(=O)CSc2nnc(Cc3cccn3C)n2-c2ccc(OC)cc2)cc1 | -6.4 | 4.9 | 1.1 | 0.9 | 29.1 | 5.4
Cn1c(SCc2nc3ccccc3s2)nnc1-c1cccs1 | 92.1* | 6.1 | 0.1 | 0.7 | 7.5 | 34.9
NC(=O)c1ccc(-c2ccc(Br)cc2)o1 | 51.3* | -2.5 | 0.5 | 0.5 | 15.6 | 46.3
Cc1ccc(S(=O)(=O)c2cccc(S(=O)(=O)N3CCCC3)c2)cc1S(=O)(=O)N1CCCC1 | 51.7* | 2.3 | 0.5 | 1 | -7.1 | -3.7
COc1ccccc1NC(=O)c1cccs1 | 4.1 | 11.2 | 1 | 1.7 | 0.0 | -66.6
CC1=C(C(=O)OC2CCCCCC2)C(c2ccc(C)o2)C2=C(CCCC2=O)N1 (configuration not stated) | . | -0.3 | . | . | 14.7 | .
CCCCNC(=O)c1onc(CSc2cc(C)ccc2C)c1C(=O)O | 10.1 | 2.0 | 0.9 | 0.2 | 9.2 | 77.8*
O=C(NCCc1ccccn1)c1ccc(S(=O)(=O)N2CCCCCC2)cc1 | 3.8 | -4.6 | 1 | 0.7 | 7.2 | 26.0
Cc1cccc2cc(C(c3nnnn3Cc3ccccc3)N3CCN(C)CC3)c(=O)[nH]c12 (configuration not stated) | 2.4 | . | 1 | 1 | . | 2.1
O=C1Nc2ccccc2OC1CC(=O)N1CCCC1 (configuration not stated) | 44.7 | 3.4 | 0.6 | 0.8 | 9.5 | 20.0
CCOC(=O)C1/C(=N\O)CC(C)(O)C(C(=O)OCC)C1c1ccc(N(C)C)cc1 (configuration not stated) | 83.6* | 1.0 | 0.2 | 0.8 | 7.8 | 20.8
c1c2c(cc3sc(N4CCCCC4)nc13)OCO2 | 84.0* | 13.4 | 0.2 | 0.8 | -3.3 | 17.8
CC(=O)C1=NN(c2ccccc2)C2(S1)S/C(=C\c1ccccc1)C(=O)N2c1ccccc1 (configuration not stated) | -15.0 | -7.3 | 1.1 | 0.4 | 0.0 | 58.5*
COc1ccc(OC)c(CNCCNC(=O)c2ccco2)c1 | 73.1* | -4.6 | 0.3 | 0.9 | 3.1 | 12.7
CC(C)(C)OC(=O)N1CCCC1C(=O)NC(Cc1ccccc1)C(=O)O (configuration not stated) | -20.5 | -4.9 | 1.2 | 1.3 | 9.1 | -29.7
CC1CN(C2CCN(S(=O)(=O)c3ccc4ccccc4c3)CC2)CC(C)O1 (configuration not stated) | 10.7 | 82.6* | 0.9 | 1.6 | 38.0* | -60.8
CSc1nc(N)nc(SCC(=O)C(C)(C)C)c1C#N | 44.4 | 4.3 | 0.6 | 0.3 | 10.0 | 73.2*

From PubChem BioAssay
